Vaccinia Venus: vaccinia inhibition (Venus reporter) | AID 720580 | Vaccinia virus Venus reporter expression, fluorescence | 0.46% of 330,000 active | Potency, µM (series often up to 36.5 µM), actives largely listed as inhibitors; calls by dose curve; tested in A549 cells; also: nearly all actives have a fitted effect of over 30% in size
HCV inhibitor: HCV inhibition; Huh7.5.1 HCVcc-Cre infection, luciferase reporter, 44 h; Potency, µM (titrated, usually from 41.8 µM), actives largely listed as inhibitors; 3.4% of 340,000 active
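Cells (1,000/well) were plated 4 h before compound, then infected with HCVcc-Cre virus (~0.5 moi). After 44 h further culture, infection was read as luciferase luminescence following a 15 min substrate incubation at room temperature.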
FMDV antiviral: foot and mouth disease virus antiviral activity. AID 1159524. Potency, µM (series often up to 57.9 µM), usual class: inhibitors. FMDV antiviral cell-based qHTS. 1.2% of 410,000 active; calls by dose curve; tested in HEK293T cells; also: read-out not given here; nearly all actives have a fitted effect of over 45% in size
VACV mCherry inh: inhibitors of vaccinia virus infection (mCherry reporter signal). Vaccinia virus mCherry reporter infection, fluorescence. Potency, µM (series often up to 36.5 µM), hits mostly inhibitors. 0.63% of 310,000 active; calls by dose curve; tested in A549 cells; also: nearly all actives have a fitted effect of over 35% in size
Sm TGR block: inhibitors of Schistosoma mansoni thioredoxin glutathione reductase | Q962Y6 | purified TGR, DTNB reduction, TNB absorbance 405 nm | Potency, µM (titrated, usually from 114 µM), usual class: inhibitors | 3% of 360,000 active | AID 485364; also: nearly all actives have a fitted effect of over 60% in size
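Kinetic colorimetric format: TGR-catalysed, NADPH-driven DTNB reduction monitored via TNB absorbance. Enzyme dispensed at 20 nM; compound exposure 15 min at room temperature before reaction start.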
HCMV inh: inhibitors of human cytomegalovirus. HFF cells, HCMV-luciferase reporter, 72 h; hits give low values. activity change, negative = inhibition, % at 57.5 µM. 4.5% of 410,000 active. AID 1259415; in the data active = activity change below about -60%; inconclusive = no clear call, values can overlap the other calls; inactive = above about -39%
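Steps: HFFs plated, 16 h 37C; compounds added; HCMV-luciferase added to MOI 1 PFU/cell; 72 h 37C; OneGlo reagent, 5 min room temperature; luminescence read, normalized to controls.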
Each line names hits and unclear results; the compound was inactive in the other large screens. An excerpt weighted towards active compounds, which were near 9.3% of everything screened. Unless noted, calls follow the shape of the dose curve; as a rule, active = well fitted curve in the direction sought with a large enough effect; inconclusive = small, poorly fitted or top-dose-only effect, or another doubt; inactive = no such curve, though single readings can be large; an effect the other way counts as inactive or inconclusive.

O=C(CN1CCN(C(=O)c2ccc(-c3nc4ccccc4s3)o2)CC1)Nc1ccc(F)cc1	HCV inhibitor 13µM, FMDV antiviral inconclusive (no result: Vaccinia Venus, VACV mCherry inh)
CC(=O)Nc1cccc(NC(=O)CCNC(=O)c2ccccc2)c1	HCV inhibitor 3.2µM
CCn1cc(CN2CCC(C(=O)Nc3ccc(Oc4ccccc4F)cc3)CC2)c(C)n1	HCV inhibitor 2.8µM, FMDV antiviral inconclusive
CCCn1cc(CN2CCC(Cc3ccccc3)(C(=O)OCC)CC2)c(C)n1	FMDV antiviral inconclusive, HCMV inh inconclusive
COc1ccc(NC(=O)c2ccco2)cc1NC(=O)C(C)(C)Oc1ccc(Cl)cc1	FMDV antiviral 45µM (no result: HCV inhibitor)
CCOc1ccc(C(C(=O)NCC2CCCO2)N(Cc2cccs2)C(=O)c2snc(C(N)=O)c2N)cc1 (stereo unspecified)	HCV inhibitor inconclusive, HCMV inh -68
Cc1cccc(-n2c(C)nc3c(cnn3-c3ccc(F)cc3)c2=O)c1	Vaccinia Venus inconclusive, HCV inhibitor 6.3µM, VACV mCherry inh inconclusive, HCMV inh inconclusive
CC(N=Cc1cccc(O)c1O)c1ccccc1 (stereo unspecified)	FMDV antiviral inconclusive, Sm TGR block 5.62µM (no result: Vaccinia Venus, VACV mCherry inh, HCMV inh)
Cc1nn(-c2ccccc2)c(C)c1NC(=O)COc1cc(F)ccc1[N+](=O)[O-]	HCV inhibitor inconclusive, FMDV antiviral 25µM, HCMV inh inconclusive (no result: Vaccinia Venus, VACV mCherry inh, Sm TGR block)
COc1cc(/C=C/c2c([N+](=O)[O-])c(=O)n(C)c(=O)n2C)cc(OC)c1OC	HCMV inh -67 (no result: FMDV antiviral)
CN(C)c1ccc(C=c2c3ccccc3n3c2c2ccccc2[n+]3C)cc1	Vaccinia Venus inconclusive, HCV inhibitor 8.9µM, FMDV antiviral 25µM, VACV mCherry inh inconclusive, HCMV inh -98 (no result: Sm TGR block)
O=C(c1ccc(Cl)c(Cl)c1)N1CCN(c2ccccn2)CC1	none
C=Cc1cc(OC)c2c(c1)c(=O)oc1c2cc(OC)c2c(O)ccc(C3OC(C)C(O)C(C)(O)C3O)c21 (stereo unspecified)	Vaccinia Venus 1µM, HCV inhibitor 1µM, FMDV antiviral inconclusive, VACV mCherry inh inconclusive, HCMV inh -97.8 (no result: Sm TGR block)
CC12C(=O)N(c3nccs3)C(=O)C1(C)C1CCC2O1 (stereo unspecified)	Vaccinia Venus inconclusive, VACV mCherry inh inconclusive (no result: Sm TGR block)
CN(Cc1ccccc1)C(=O)c1ccc(NC(=O)Cc2cccc([N+](=O)[O-])c2)cc1	VACV mCherry inh inconclusive (no result: Sm TGR block)
COc1ccc(C(=O)Nc2cc(C)nn2-c2nc3ccccc3[nH]2)c(OC)c1	HCV inhibitor inconclusive, HCMV inh -63.5 (no result: Vaccinia Venus, VACV mCherry inh)
CCOc1ccc2nc(NC(=O)C(CC)Sc3nc(C)cc(=O)[nH]3)sc2c1 (stereo unspecified)	HCV inhibitor inconclusive (no result: VACV mCherry inh)
COc1ccc(COc2cc(-c3cccc(OC)c3)nc3ccc(NC(=O)c4ccc(OC)cc4)cc23)cc1	HCV inhibitor 7.1µM, FMDV antiviral inconclusive, HCMV inh -81
COc1ccc(CCC(=O)NC2CC(=O)N(c3ccccc3)C2)cc1 (stereo unspecified)	none (no result: HCV inhibitor)
CC(Oc1ccccc1Cl)C(=O)Nc1ccc(S(=O)(=O)N2CCN(C)CC2)cc1 (stereo unspecified)	FMDV antiviral inconclusive (no result: Sm TGR block)
CCCCCOc1ccc(Br)cc1CSC(=N)N	Vaccinia Venus 11µM, HCV inhibitor 7.9µM, FMDV antiviral 16µM, VACV mCherry inh inconclusive, HCMV inh -98
CCCn1nnc(NC(=S)NC(=O)c2cccs2)n1	Vaccinia Venus inconclusive
COC(=O)C1=CN(c2ccc(C(C)(C)C)cc2)C(N)=C(C#N)C1c1ccc(OC)cc1 (stereo unspecified)	VACV mCherry inh inconclusive, HCMV inh -77.1 (no result: HCV inhibitor, Sm TGR block)
CCOC(=O)C1=CCC(c2ccccc2)N(S(=O)(=O)c2ccccc2)C1 (stereo unspecified)	none (no result: HCV inhibitor, Sm TGR block)
COc1ccc(OC)c(-c2csc(N(CC3CCCO3)C(=O)C3CCCCC3)n2)c1 (stereo unspecified)	HCV inhibitor inconclusive, HCMV inh -72 (no result: Vaccinia Venus, VACV mCherry inh)
O=C(c1ccco1)N1CCn2cccc2C1c1ccccc1 (stereo unspecified)	Sm TGR block 35.5µM
Cc1noc(C)c1COc1cccc(C(=O)OC(C)C(=O)Nc2ccc3c(c2)OCO3)c1 (stereo unspecified)	FMDV antiviral inconclusive
CC(=O)Nc1ccc(NC(=O)c2c(C)nn(Cc3ccccc3Cl)c2C)cc1	none
O=C(NNC(=S)Nc1cccc(C(F)(F)F)c1)c1ccncc1	none (no result: HCV inhibitor, Sm TGR block)
COC(=O)CC(=O)CSc1nc2cc(C(=O)NCC(C)C)ccc2c(=O)n1CCc1ccccc1	HCMV inh -94 (no result: HCV inhibitor)
O=C(CSc1nnc(CNc2ccc(F)cc2)o1)N1c2ccccc2Sc2ccccc21	HCV inhibitor 10µM, FMDV antiviral inconclusive (no result: Vaccinia Venus, VACV mCherry inh)
COc1ccc(C(=O)NC(=S)NCc2cccnc2)cc1Br	HCV inhibitor inconclusive, HCMV inh inconclusive (no result: Vaccinia Venus, VACV mCherry inh)
CCc1cc(C(=O)OC)c(NC(=O)CSc2nccn2C)s1	HCV inhibitor 10µM
O=C(CNC(=O)c1ccc(Br)cc1)c1ccccc1	none (no result: Vaccinia Venus, VACV mCherry inh)

Bioassay records deposited in PubChem by National Center for Advancing Translational Sciences (NCATS).
